{"source": "the antibiotic and cytotoxicity screens of Wong et al. (2023)", "note": "Out of some 39,000 compounds screened, about 3,300 (8.5%) were called active. The sample as a whole holds a higher share of actives than the screen did."}
{"system": "HepG2", "experiment": "cytotoxicity call (relative viability < 0.9)", "conditions": "10 µM"}
{"smiles": "C[C@H](CO)N1C[C@H](C)[C@H](CN(C)Cc2ccc(C(F)(F)F)cc2)Oc2c(NC(=O)C3CCCCC3)cccc2C1=O", "cytotoxicity call": "inactive"}
{"smiles": "C[C@@H]1CN([C@@H](C)CO)C(=O)CCCn2cc(nn2)CO[C@H]1CN(C)S(=O)(=O)c1ccccc1C#N", "cytotoxicity call": "inactive"}
{"smiles": "COc1ccc2c3c(n(c2c1)C)[C@H](CO)N(C[C@]13CCN(CC1)C(=O)Nc1cccc(c1)F)C(=O)CN1CCOCC1", "cytotoxicity call": "inactive"}
{"smiles": "C[C@@H]1CCCCO[C@H](CN(C)CC2CCCCC2)[C@H](C)CN([C@@H](C)CO)C(=O)c2cc(NC(=O)Cc3ccccc3)ccc2O1", "cytotoxicity call": "inactive"}
{"smiles": "C[C@H](NC(=O)C[C@@H]1C[C@@H]2c3cc(NC(=O)Nc4ccc(C(F)(F)F)cc4)ccc3O[C@@H]2[C@@H](CO)O1)c1ccccc1", "cytotoxicity call": "active"}
{"smiles": "OC[C@@H]1O[C@H](O)[C@H](O)[C@H](O[C@@H]2O[C@H](CO)[C@H](O)[C@H](O[C@@H]3O[C@H](CO)[C@@H](O)[C@H](O)[C@@H]3O)[C@H]2O)[C@H]1O", "cytotoxicity call": "inactive"}
{"smiles": "C=C(CO)C(=O)O[C@H]1C[C@@]2(C)OC(=O)/C(=C/C)[C@]2(O)CC[C@@]2(C)CC(=O)[C@]1(C(=C)C(=O)OC)O2", "cytotoxicity call": "inactive"}
{"smiles": "O=C(C1=C[C@@H](c2ccsc2)C[C@@H](OCCCCO)O1)N1CCN(Cc2ccc3c(c2)OCO3)CC1", "cytotoxicity call": "inactive"}
{"smiles": "COCCNC(=O)C[C@@H]1CC[C@H]2[C@@H](COC[C@@H](O)CN2S(=O)(=O)c2ccccc2F)O1", "cytotoxicity call": "inactive"}
{"smiles": "CC(C)/C=C1\\CC/C(=C\\c2ccc(C(F)(F)F)cc2)C1=O", "cytotoxicity call": "active"}
{"smiles": "C[C@H]1CN([C@@H](C)CO)C(=O)c2cc(NC(=O)Nc3ccc4c(c3)OCO4)ccc2O[C@@H]1CN(C)Cc1ccc(Cl)c(Cl)c1", "cytotoxicity call": "inactive"}
{"smiles": "Fc1cccc(-c2csc(COc3ccccc3Cl)n2)c1", "cytotoxicity call": "inactive"}
{"smiles": "CC(C)C(C)C=CC(C)C1CCC2C3=CC=C4CC(O)CCC4(C)C3CCC21C", "note": "(configuration not stated)", "cytotoxicity call": "inactive"}
{"smiles": "C[C@H]1CN([C@@H](C)CO)C(=O)c2cc(NC(=O)Nc3ccc(F)cc3)ccc2O[C@@H]1CN(C)Cc1ccc(-c2ccccc2)cc1", "cytotoxicity call": "inactive"}
{"smiles": "COc1ccc(NC(=O)Nc2ccc3c(c2)C(=O)N([C@@H](C)CO)C[C@H](C)[C@H](CN(C)S(=O)(=O)c2ccc(Cl)cc2)OCCCC[C@@H](C)O3)cc1", "cytotoxicity call": "inactive"}
{"smiles": "COc1ccc(CN(C)C[C@@H]2OCCCC[C@H](C)Oc3ccc(NC(=O)Nc4cccc5ccccc45)cc3C(=O)N([C@H](C)CO)C[C@H]2C)cc1", "cytotoxicity call": "active"}
{"smiles": "C[C@H]1CN([C@@H](C)CO)C(=O)Cc2cc(NC(=O)Nc3ccc(C(F)(F)F)cc3)ccc2O[C@@H]1CN(C)Cc1ccc2c(c1)OCO2", "cytotoxicity call": "inactive"}
{"smiles": "Cc1ccc(S(=O)(=O)N(C)C[C@H]2Oc3ccc(NC(=O)Nc4ccc(C(F)(F)F)cc4)cc3C(=O)N([C@@H](C)CO)C[C@H]2C)cc1", "cytotoxicity call": "active"}
{"smiles": "C[C@@H]1CCCCO[C@H](CN(C)S(=O)(=O)c2ccc(Cl)cc2)[C@H](C)CN([C@H](C)CO)C(=O)c2cc(NC(=O)Cc3ccccc3)ccc2O1", "cytotoxicity call": "active"}
{"smiles": "COc1ccc(S(=O)(=O)N(C)C[C@@H]2OCCCC[C@@H](C)Oc3ccc(NC(=O)CCC(F)(F)F)cc3C(=O)N([C@@H](C)CO)C[C@@H]2C)cc1", "cytotoxicity call": "inactive"}
{"smiles": "C[C@@H]1CN([C@@H](C)CO)C(=O)Cc2cc(NC(=O)CCCN(C)C)ccc2O[C@@H]1CN(C)S(=O)(=O)c1ccc(Cl)cc1", "cytotoxicity call": "inactive"}
{"smiles": "C[C@H]1CN([C@@H](C)CO)S(=O)(=O)c2ccc(C#Cc3ccncc3)cc2O[C@@H]1CN(C)S(=O)(=O)c1ccccc1", "cytotoxicity call": "active"}
{"smiles": "C[C@H](CO)N1C[C@H](C)[C@@H](CN(C)S(C)(=O)=O)Oc2ccc(NC(=O)CCC(F)(F)F)cc2CC1=O", "cytotoxicity call": "inactive"}
{"smiles": "C[C@H]1CN([C@@H](C)CO)C(=O)c2cc(NS(=O)(=O)c3ccccc3)ccc2O[C@H]1CN(C)Cc1ccc(Oc2ccccc2)cc1", "cytotoxicity call": "inactive"}
{"smiles": "C[C@@H]1CCCCO[C@H](CN(C)S(=O)(=O)c2ccccc2)[C@@H](C)CN([C@@H](C)CO)C(=O)c2cc(NC(=O)c3ccccc3)ccc2O1", "cytotoxicity call": "inactive"}
{"smiles": "C[C@H]1CCCCO[C@@H](CN(C)C(=O)Nc2ccccc2)[C@@H](C)CN([C@@H](C)CO)C(=O)c2cc(NC(=O)Cc3ccccc3)ccc2O1", "cytotoxicity call": "inactive"}
{"smiles": "N[C@@H]1CC[C@@H](CCn2cc(-c3ccccn3)nn2)O[C@H]1CO", "cytotoxicity call": "inactive"}
{"smiles": "COc1cccc(NC(=O)N2C[C@@H](O)COC[C@@H]3O[C@H](CC(=O)NCCCN4CCOCC4)CC[C@H]32)c1", "cytotoxicity call": "inactive"}
{"smiles": "CC(C)(C)[S@@](=O)N1Cc2cc(C(=O)NCc3ccc4c(c3)OCO4)nc(-c3cccc(-c4cccnc4)c3)c2[C@H]1CCO", "cytotoxicity call": "inactive"}
{"smiles": "C[C@H](CO)N1C[C@H](C)[C@@H](CN(C)S(=O)(=O)c2ccc(Cl)cc2)Oc2ccc(NC(=O)C3CC3)cc2CC1=O", "cytotoxicity call": "inactive"}
{"smiles": "CC(C)NC(=O)Nc1ccc2c(c1)CC(=O)N([C@H](C)CO)C[C@H](C)[C@H](CN(C)C(=O)NC1CCCCC1)O2", "cytotoxicity call": "inactive"}
{"smiles": "CCC=CCC1=C(C)CCC1=O", "cytotoxicity call": "inactive"}
{"smiles": "C[C@@H]1CN([C@H](C)CO)C(=O)c2cccc(NC(=O)Nc3ccc4c(c3)OCO4)c2O[C@@H]1CN(C)Cc1ccc(C(=O)Nc2ccccc2N)cc1", "cytotoxicity call": "inactive"}
{"smiles": "COCC#Cc1cnc2c(c1)C(=O)N([C@H](C)CO)C[C@H](C)[C@H](CN(C)C(=O)c1cnccn1)O2", "cytotoxicity call": "active"}
{"smiles": "COc1ccc(CN(C)C[C@@H]2OCCCC[C@@H](C)Oc3ccc(NS(=O)(=O)c4ccc(Cl)cc4)cc3C(=O)N([C@H](C)CO)C[C@@H]2C)cc1", "cytotoxicity call": "inactive"}
{"smiles": "Cc1noc(C)c1NC(=O)N(C)C[C@H]1Oc2ccc(NC(=O)c3ccncc3)cc2C(=O)N([C@H](C)CO)C[C@@H]1C", "cytotoxicity call": "active"}
{"smiles": "C[C@H]1CN([C@@H](C)CO)C(=O)Cc2cc(NC(=O)Nc3ccc4c(c3)OCO4)ccc2O[C@@H]1CN(C)Cc1ccc(Oc2ccccc2)cc1", "cytotoxicity call": "inactive"}
{"smiles": "O=C(NCCN1CCOCC1)[C@@H]1c2ccccc2C(=O)N(C2Cc3ccccc3C2)[C@H]1c1ccc(CO)cc1", "cytotoxicity call": "inactive"}
{"smiles": "C[C@@H]1CCCCO[C@@H](CN(C)S(=O)(=O)c2cn(C)cn2)[C@H](C)CN([C@@H](C)CO)C(=O)c2cc(NC(=O)Nc3cccc4ccccc34)ccc2O1", "cytotoxicity call": "inactive"}
{"smiles": "C[C@H](CO)N1C[C@H](C)[C@@H](CN(C)Cc2ccc(Cl)c(Cl)c2)Oc2ccc(NS(=O)(=O)c3ccc(F)cc3)cc2C1=O", "cytotoxicity call": "inactive"}
{"smiles": "C[C@@H]1CN([C@H](C)CO)S(=O)(=O)c2ccc(-c3cccc(C#N)c3)cc2O[C@H]1CN(C)C(=O)c1ccncc1", "cytotoxicity call": "inactive"}
{"smiles": "CC(C)NC(=O)Nc1ccc2c(c1)CC(=O)N([C@@H](C)CO)C[C@H](C)[C@H](CN(C)S(=O)(=O)c1ccc(Cl)cc1)O2", "cytotoxicity call": "inactive"}
{"smiles": "C[C@@H]1CN([C@@H](C)CO)S(=O)(=O)c2ccc(C#CC3CCCCC3)cc2O[C@H]1CN(C)C(=O)Cc1ccncc1", "cytotoxicity call": "inactive"}
{"smiles": "Cn1nccc1NC(=O)/C=C/C(=O)O", "cytotoxicity call": "inactive"}
{"smiles": "C[C@H](CO)N1C[C@H](C)[C@H](CN(C)Cc2ccc(C(=O)Nc3ccccc3N)cc2)Oc2ccc(NC(=O)Nc3ccccc3)cc2C1=O", "cytotoxicity call": "inactive"}
{"smiles": "C[C@@H]1CCCCO[C@@H](CN(C)Cc2ccc(Cl)c(Cl)c2)[C@H](C)CN([C@H](C)CO)C(=O)c2cc(N(C)C)ccc2O1", "cytotoxicity call": "active"}
{"smiles": "C[C@H](O)C#Cc1ccc2c(c1)O[C@H](CN(C)C(=O)c1ccncc1)[C@@H](C)CN([C@H](C)CO)S2(=O)=O", "cytotoxicity call": "inactive"}
{"smiles": "CC(=O)n1cc([C@H]2C=C(C(=O)N3CCN(C)CC3)O[C@@H](OCc3ccc(CO)cc3)C2)c2ccccc21", "cytotoxicity call": "inactive"}
{"smiles": "COc1ccc2c3c(n(c2c1)C)[C@@H](CO)N(C[C@]13CCN(CC1)Cc1ccncc1)C(=O)CN1CCOCC1", "cytotoxicity call": "inactive"}
{"smiles": "C[C@@H](CN1CCCCC1)C(=O)NN", "cytotoxicity call": "inactive"}
{"smiles": "C[C@H]1CN([C@@H](C)CO)C(=O)Cc2cc(NC(=O)Nc3cccc4ccccc34)ccc2O[C@H]1CN(C)CC1CCCCC1", "cytotoxicity call": "active"}
{"smiles": "C/C=C/c1ccc([C@@H]2[C@H](CO)N(S(=O)(=O)Cc3ccccc3)C23CN(C(=O)C2CCOCC2)C3)cc1", "cytotoxicity call": "inactive"}
{"smiles": "C[C@@H]1CCCCO[C@@H](CN(C)Cc2ccc(C(F)(F)F)cc2)[C@H](C)CN([C@H](C)CO)C(=O)c2cc(NC(=O)CCC(F)(F)F)ccc2O1", "cytotoxicity call": "inactive"}
{"smiles": "C[C@@H]1CN([C@H](C)CO)C(=O)Cc2cc(NC(=O)C3CC3)ccc2O[C@H]1CN(C)Cc1ccc(C(=O)O)cc1", "cytotoxicity call": "inactive"}
{"smiles": "COc1ccc(C#Cc2cccc(-c3nc(C(=O)N4CCN(Cc5ccccc5)CC4)cc4c3[C@@H](CCO)N(S(=O)C(C)(C)C)C4)c2)cc1OC", "note": "(some centres not stated)", "cytotoxicity call": "inactive"}
{"smiles": "COc1cccc(S(=O)(=O)N[C@H]2CC[C@@H](CC(=O)NC3CCC3)O[C@@H]2CO)c1", "cytotoxicity call": "inactive"}
{"smiles": "C[C@H](CO)N1C[C@H](C)[C@@H](CN(C)S(=O)(=O)c2ccc(F)cc2)Oc2cc(C#Cc3ccc(F)cc3)ccc2S1(=O)=O", "cytotoxicity call": "inactive"}
{"smiles": "Cc1noc(C)c1S(=O)(=O)Nc1cccc2c1O[C@H](CN(C)S(C)(=O)=O)[C@H](C)CN([C@H](C)CO)C2=O", "cytotoxicity call": "inactive"}
{"smiles": "C[C@@H]1CN([C@H](C)CO)C(=O)Cc2cc(NC(=O)CCC(F)(F)F)ccc2O[C@H]1CN(C)C(=O)Nc1ccc(C(F)(F)F)cc1", "cytotoxicity call": "inactive"}
{"smiles": "COc1ccc2c3c([nH]c2c1)[C@@H](CO)N(C[C@]13CCN(CC1)C(=O)c1ccccc1F)C(=O)Nc1ccc(cc1)F", "cytotoxicity call": "inactive"}
{"smiles": "COCC#Cc1cnc2c(c1)C(=O)N([C@@H](C)CO)C[C@H](C)[C@H](CN(C)C(=O)c1cnccn1)O2", "cytotoxicity call": "inactive"}
{"smiles": "O=C(C[C@H]1CC[C@H]2[C@@H](COC[C@H](O)CN2Cc2cc(F)ccc2F)O1)N[C@H]1CCN(Cc2ccccc2)C1", "cytotoxicity call": "inactive"}
{"smiles": "Cc1ccc(S(=O)(=O)N(C)C[C@@H]2Oc3c(NC(=O)Nc4cccc5ccccc45)cccc3C(=O)N([C@H](C)CO)C[C@H]2C)cc1", "cytotoxicity call": "inactive"}
{"smiles": "COc1ccc(CN(C)C[C@H]2OCCCC[C@H](C)Oc3ccc(NS(=O)(=O)c4ccc(F)cc4)cc3C(=O)N([C@H](C)CO)C[C@H]2C)cc1", "cytotoxicity call": "inactive"}
{"smiles": "C[C@@H]1CN([C@H](C)CO)C(=O)c2cc(NC(=O)Nc3ccc4c(c3)OCO4)ccc2O[C@@H]1CN(C)Cc1ccc(Oc2ccccc2)cc1", "cytotoxicity call": "active"}
{"smiles": "C[C@H]1CN([C@@H](C)CO)C(=O)c2cccc(NS(=O)(=O)c3ccc(Cl)cc3)c2O[C@@H]1CN(C)Cc1ccc(Cl)c(Cl)c1", "cytotoxicity call": "active"}
{"smiles": "CCN1CCCC[C@@H]1C(=O)O", "cytotoxicity call": "inactive"}
